# Many of the other results were omitted from the sample, so hits are more common in it than they were.
# Tgondii IFNg: inhibitors of Toxoplasma gondii growth with IFN-gamma; Toxoplasma gondii growth in IFN-gamma-treated host cells; stronger effect = lower value; activity change, negative = inhibition, % (concentration not given with the values); 69,000 tested, 3.8% active; AID 1259416; in the data active means activity change below about -70%, passing the limit was not always enough;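 further: host cells are HeLa cells infected with Toxoplasma gondii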
# * marks the source's active call; other numbers are inactive results; i = inactive; ! = not confirmed by another sample.
SMILES,Tgondii IFNg
Cn1nccc1C(=O)N1CCc2c([nH]c3ccccc23)C1c1ccc(Cl)cc1 (configuration not stated),-115*
CSc1sc(C(=O)NC(=S)Nc2ccccc2Cl)cc1S(=O)(=O)C(C)C,-14
Cc1ncc(-c2ccnc(Nc3ccc(S(C)(=O)=O)cc3)n2)n1C(C)C,-77*
CCCNC(=O)c1cc2ccc(-c3cccc(OC)c3)cn2c1-c1cocn1,-11
Cc1oc(-c2ccc(NC(=O)c3c(F)cccc3Cl)cc2)nc1Cn1cccn1,65
CCc1c(C)nn(CC(=O)NCc2nn(C)c3ccc(C)cc23)c1C,-1
Cc1nn(C)cc1C(=O)N1CCCCC1c1ncccc1C(=O)NCc1ccccc1 (configuration not stated),11
O=C(Nc1ccc(N2CCOCC2)cc1)c1cn2c(n1)CSCC2,95
Cn1c(C(=O)NCc2cccc(F)c2)nc2c1CCN(S(C)(=O)=O)C2,-9
Nc1nc(=S)c2[nH]cnc2[nH]1,-87*
O=C(c1ccc(-c2cccs2)s1)c1ccc(F)cc1F,151
CCSc1nc(CC(=O)N2CC[C@H]3CC[C@@H](C2)N3)cs1,31
O=C(Nc1cnn(-c2ncc(N3CCSCC3)cn2)c1)NC1CCCC1,-1
COCC(=O)N1CC[C@H](OCc2ccncc2)[C@@H](Cc2ccccc2)C1,30
CN(C)C(=O)c1ccc2ncnc(N3CCCC3)c2c1,7
c1ccc(Nc2nc(-c3ccccc3)c(-c3ccccc3)s2)cc1,-105*
c1ccc(Nc2nnc(-c3cnccn3)s2)cc1,156
O=C(CCC1Nc2c3ccccc3nc(=S)n2C1=O)NCCN1CCC(Cc2ccccc2)CC1 (configuration not stated),-8
Cc1ccc2nc(-c3ccc(-c4ccccc4)s3)cn2c1,80
O=C(c1cc(Cl)c[nH]c1=O)N1CCC(c2cc(Cc3ccccc3)[nH]n2)CC1,0
O=C(c1nc(-c2cccc(F)c2)n2c1CCCCC2)N1CCN(c2ccccc2)CC1,-12
Cc1cccc(NC(=O)COc2nc(C)nc3ccccc23)c1,-8
Cc1nc(CC(=O)N2CCCCC2c2[nH]ncc2C)cs1 (configuration not stated),-34
CCCc1nc(C)cc(-c2ccc(OC)nc2)n1,18
Nc1ccnc(N2CCC(c3[nH]ncc3-c3cccc(F)c3)CC2)n1,-53
SMILES,Tgondii IFNg
CCCOC(=O)N1CC[C@@H](c2ccc3c(c2)OCO3)[C@H](O)C1,4
C=CCOC1C2CCC1N(C(=O)c1cn(C)c3ccccc13)CCO2 (configuration not stated),-1
Cc1noc(-c2ccccc2OCC(=O)O)n1,62
CCC(C(=O)N1CCN(c2ncccn2)CC1)n1c2ccccc2c2cnn(C)c(=O)c21 (configuration not stated),-86*
CCc1ccc(Nc2nc(C(=O)NCc3ccccc3)nc3ccccc23)cc1,-28
Cc1nnnn1Cc1ccc(C(=O)O)cc1,-52
COc1ccc(-c2nc3c(s2)CN(C(=O)Nc2ccccc2C(F)(F)F)CC3)cc1,183
O=C(O)C(Cc1cnc[nH]1)N1C(=O)c2ccc(F)cc2C1=O (configuration not stated),-46
CCOC(=O)c1cnc(-c2ccccc2)nc1Nc1ccc(C)cc1,2
CS(=O)(=O)N1CCCC2(COCCN(c3cnccn3)C2)C1 (configuration not stated),0
COc1ccc(-c2noc(-c3c(O)c4ccc(F)cc4[nH]c3=O)n2)cc1,-33
COc1ccc(CC2CN(C(=O)c3cc4cccc(C)c4o3)CCO2)cc1 (configuration not stated),-48
Cc1cc(C(=O)Nc2cccc(NC(=O)Cc3ccccc3)c2)n[nH]1,-75*
CN1CCN(C(c2ccc(Cl)cc2)c2nnnn2C2CCCCC2)CC1 (configuration not stated),-30
COc1ccc2c(c1)c(=O)oc1cc3occ(C(C)(C)C)c3cc12,-32
O=C(Cc1ccccn1)c1ccc2onc(-c3coc(-c4ccc(F)cc4)n3)c2c1,55
CCN(CC)CCCNC(=O)c1cc2c(c3ccccc3n2CC2CC2)n1C,-77*
CCC(=O)NC1CCc2c(ccc(=O)n2Cc2csc(C)n2)C1 (configuration not stated),-3
CCc1ccc(NC(=S)Nc2ccc(Cl)cc2C(=O)c2ccccc2)cc1,-96*
OCC1(O)CCCN(Cc2ccccc2-c2ccccc2)CC1 (configuration not stated),-5
CN(Cc1ccccn1)C(=O)[C@H]1C[C@H]2CCN(Cc3ccco3)C[C@@H]2O1,7
O=C(NCc1ccco1)c1nc(Nc2ccccc2)c2ccccc2n1,-16
CCC(=O)Nc1ccsc1C(=O)OC,18
COc1ccc(-n2nc3ccc(NC(=S)NC(=O)c4cccs4)cc3n2)cc1,32
CCOC(=O)NC(Nc1cc(C)on1)(C(F)(F)F)C(F)(F)F,94
SMILES,Tgondii IFNg
CCC(C(=O)N1CCC2(CC1)C(=O)NCCN2C)n1cccn1 (configuration not stated),-1
COc1ccc(N(Cc2nc(-c3ccc(C)cc3)oc2C)S(=O)(=O)c2ccc(OC)cc2)cc1,4
CN(Cc1cnn(C)c1)Cc1nc(-c2cccnc2)no1,4
CCc1nc2cc(NC(=O)COc3ccccc3-c3nc(C)no3)ccc2n1CC,-74*
CC(C)(C)c1csc(NC(=O)Nc2ccc(Cl)cc2)n1,-103*
COc1ccc(C(=O)N(c2ccc(Cl)cc2)C2(C(=O)NCc3ccccc3)CCN(C(C)=O)CC2)cc1,69
CN(Cc1ccc2ncccc2c1)C(=O)C1CN(S(=O)(=O)c2ccc(F)cc2)C1,4
O=C(CCCc1ccc(-c2ccccc2F)cc1)Nc1ccc(O)cc1,-80*
CC(=O)NCCNC(=O)c1ccc(CNc2ccc(C)cc2)cc1,118
Cn1ncc2c3ccccc3n(CC(=O)N3CCN(c4ncccn4)CC3)c2c1=O,130
CCc1ccccc1NC(=O)N1CCN(Cc2nc(-c3cccc(Cl)c3)oc2C)CC1,3
Cc1cc(C(=O)N(C)C(C)Cc2ccccn2)c2ccc(F)cc2n1 (configuration not stated),-4
CCN(CC)C(=O)CC1CC2(CCN(S(=O)(=O)C3CC3)CC2)c2ccccc21 (configuration not stated),70
CCc1ccc(C(=O)N2CCC3(CC2)Nc2cc(OC)ccc2-n2cccc23)cc1,16
CC(=O)C(C)(C)OC(=O)NCc1cccs1,32
Oc1ccc(COCc2ccccc2)c2cccnc12,-96*

# Source: PubChem BioAssay
